Screens from PubChem.
Rows were chosen to be rich in hits. Some 4.8% of all compounds tested hit in one or more screens of this group.
Beta cell apopt: beta cell apoptosis inhibition. AID 435005. protection from apoptosis, % (no concentration beside the values). 0.8% of 300,000 active. INS-1E cytokine-induced death, ATP luminescence, 48 h; percent of positive-control rescue, neutral wells zero;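 active means Every replicate reaches about 75%, or at least half do and their mean reaches it too, limit read from the data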;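 further: higher means more ATP so stronger rescue from cytokine killing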
Mdm2 MdmX PPI: disrupts the human Mdm2-MdmX interaction; 3% of 330,000 active; AID 485346; SaOS-2 split-luciferase Mdm2/MdmX complementation, luminescence; O15151+Q00987; inhibition, % at 8 µM;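 active means inhibition of at least 50% at 8 µM in the primary screen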
Target sequence (O15151 whole entry, looked up): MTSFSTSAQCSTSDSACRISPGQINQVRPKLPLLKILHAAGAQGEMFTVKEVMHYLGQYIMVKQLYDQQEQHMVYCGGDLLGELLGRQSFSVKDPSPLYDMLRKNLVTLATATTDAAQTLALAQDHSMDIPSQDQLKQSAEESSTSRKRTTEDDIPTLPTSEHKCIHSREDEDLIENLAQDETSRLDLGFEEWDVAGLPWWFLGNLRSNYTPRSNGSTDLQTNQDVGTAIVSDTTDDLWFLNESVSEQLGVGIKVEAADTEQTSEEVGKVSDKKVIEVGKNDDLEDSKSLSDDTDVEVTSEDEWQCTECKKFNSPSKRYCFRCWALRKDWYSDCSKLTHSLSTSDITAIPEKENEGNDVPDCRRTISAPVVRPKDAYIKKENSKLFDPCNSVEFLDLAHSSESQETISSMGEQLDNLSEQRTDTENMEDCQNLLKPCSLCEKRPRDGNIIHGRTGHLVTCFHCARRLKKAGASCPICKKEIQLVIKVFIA
Target sequence (Q00987 whole entry, looked up): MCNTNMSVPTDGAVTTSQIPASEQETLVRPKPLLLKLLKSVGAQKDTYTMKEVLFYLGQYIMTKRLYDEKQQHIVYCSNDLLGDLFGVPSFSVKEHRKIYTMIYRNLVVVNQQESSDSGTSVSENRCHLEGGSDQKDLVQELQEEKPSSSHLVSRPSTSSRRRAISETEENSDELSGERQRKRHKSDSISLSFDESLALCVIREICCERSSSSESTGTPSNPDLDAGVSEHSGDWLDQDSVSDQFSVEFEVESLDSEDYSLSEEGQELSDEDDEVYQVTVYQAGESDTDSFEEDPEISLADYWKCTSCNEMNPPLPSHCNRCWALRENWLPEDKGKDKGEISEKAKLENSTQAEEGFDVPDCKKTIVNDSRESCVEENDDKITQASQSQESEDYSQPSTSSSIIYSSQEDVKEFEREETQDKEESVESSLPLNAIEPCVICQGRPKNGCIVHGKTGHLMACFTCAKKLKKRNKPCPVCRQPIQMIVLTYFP
CSC inhib: blocks cancer stem cells. cancer stem cell-like cells viability, luminescence. inhibition, % at 7.5 µM. 1.1% of 300,000 active; in the data active means inhibition above about 75%; tested in HMLE shEcad cells
Calb FLC: C. albicans growth modulation with fluconazole. C. albicans CaCi-2 (fluconazole-resistant clinical isolate) + fluconazole, Alamar Blue growth, 48 h. growth inhibition, % (test concentration not listed). 0.57% of 300,000 active. AID 1979;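 active means growth inhibition above about 58% in most replicates, limit read from the data, passing the limit was not always enough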;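 further: all wells also contain fluconazole at 8 µg/ml as a sub-toxic cotreatment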
MPTP block: permeability transition pore inhibition | 1.4% of 360,000 active | inhibition, % at 10 µM | isolated mouse mitochondria, Ca2+ swelling absorbance, 30 min;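 active means inhibition of 50% or more, scaled per plate between neutral and stimulator controls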
Mdm2-MdmX conf: confirmation of human Mdm2/MdmX interaction inhibitors. shares compounds with Mdm2 MdmX PPI. 55% of 10,000 active. Mdm2-MdmX binding, luminescent assay. inhibition, % at 8 µM; in the data active means inhibition above about 40%
Full FLuc ctr: inhibits full-length luciferase, flagging false Mdm2/MdmX hits. shares compounds with Mdm2 MdmX PPI. SaOS-2 full-length luciferase counterscreen, luminescence. inhibition, % at 8 µM. 77% of 6,200 active;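 active means mean inhibition at 8 µM reaching about 37%, which flags the compound as non-specific, limit read from the data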;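 further: p53-null SaOS-2 cells with luciferase driven by a doxycycline-inducible promoter; compound on cells about two nights before reading with doxycycline added after day one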
Numbers stand for hits; n = inactive; u = inconclusive; x = no result given.

SMILES | Beta cell apopt | Mdm2 MdmX PPI | CSC inhib | Calb FLC | MPTP block | Mdm2-MdmX conf | Full FLuc ctr
Cc1ccc(NC(=O)c2ccc(NCCCN3CCOCC3)c([N+](=O)[O-])c2)cc1Cl | n | 56 | n | n | n | n | 69
O=c1oc2ccccc2cc1-c1csc(Nc2nc3ccc(F)cc3s2)n1 | n | n | n | n | x | x | x
Cc1cccc(C)c1OCC(=O)NC1CC1 | n | n | n | n | n | x | x
Cc1sc(NC(=O)c2cccs2)nc1-c1ccccc1 | n | n | n | n | n | x | x
C=CCC[C@@H](Cc1ccc(F)cc1)C(=O)OC[C@@H](Cc1c[nH]c2ccccc12)NC(=O)[C@@H](CC=C)CC(=O)N(CCO)Cc1ccccc1 | n | 93 | u | x | n | n | x
CCN(CC)S(=O)(=O)c1cc(NC(=O)CCn2[nH]c(=O)ccc2=O)ccc1C | n | n | n | x | n | x | x
Cc1cnn(-c2cc(N/N=C/c3ccccc3F)ncn2)c1 | n | 64 | n | n | n | n | x
CCCc1nc2c(C)cc(Br)cn2c1Cc1cccc(F)c1 | x | x | x | x | n | x | x
CCN1CCN(Cc2ccc(NC(=O)c3cc(NC(=O)c4cc5cccc(OC)c5o4)cc(OC)c3)cc2C(F)(F)F)CC1 | n | 98.3 | x | n | n | n | x
COc1ccc(C2CC(c3cccc(Br)c3)=NN2c2ccc(S(N)(=O)=O)cc2)cc1 (configuration not stated) | x | 57 | x | x | n | n | x
O=C(/C=C1\OCc2ccccc21)c1ccccc1 | x | x | x | x | n | x | x
CCOc1ccc2nc(N/C(N)=N/C(=S)Nc3ccc(C)c(C)c3)nc(C)c2c1 | n | n | n | n | n | x | x
NC(N)=NS(=O)(=O)c1ccc(N/C=C/C(=O)c2ccc(Cl)c(Cl)c2)cc1 | n | n | n | n | n | x | x
COCCCN1C(=O)N(c2ccc(F)cc2)C(=O)C1CC(=O)Nc1ccc(OC)cc1 (configuration not stated) | x | n | n | n | n | x | x
COCCNC(=O)C1(C)CCCN(C(=O)c2ccccc2)C1 (configuration not stated) | x | x | x | x | n | x | x
CCOC(=O)c1c(NC(=O)C(=O)N/N=C/c2ccccc2OC)sc2c1CCCCC2 | n | n | n | n | n | x | x
CCCNC(=O)c1ccccc1NC(=O)c1ccc2c(c1)NC(=O)C(C)S2 (configuration not stated) | x | 53.3 | n | n | n | 67.8 | 72.3
C#CCOCCOCCOCCNc1nc(N2CCN(C(=O)[C@H](CCC(=O)O)n3cc([C@@H](N)CO)nn3)CC2)nc(N2CCN(C(=O)[C@H](CCC(=O)O)n3cc([C@@H](N)CCSC)nn3)CC2)n1 | n | n | n | x | n | x | x
CCc1nn2c(=O)cc(COC(=O)c3ccc(SC)cc3OC)nc2s1 | n | n | n | x | n | x | x
COc1ccc(C(=O)C/C(=C\C(=O)c2ccc(C)cc2)c2ccccc2)cc1 | u | 86.0 | x | n | n | 83.9 | n
Cc1ccc(C(=O)N/C(=C\c2ccc(-c3ccc(Cl)cc3)o2)C(=O)NCCCN(C)C)cc1 | 110 | 93 | n | u | n | 94 | 52
Cc1cc(Br)ccc1NC(=O)CCSc1ccccc1 | n | n | n | n | n | x | x
CC(=O)OC[C@H]1O[C@@H](n2ncc(=O)[nH]c2=O)[C@H](OC(C)=O)[C@@H]1OC(C)=O | n | 80 | n | x | n | 59 | n
c1ccc(C2=Nn3c(nnc3-c3n[nH]c4c3CCC4)SC2)cc1 | x | 71 | n | n | n | 51 | 89
CCOC(=O)c1cnc(-n2nc(C)cc2C)nc1NC1CCCCC1 | x | 86.4 | n | n | n | 92.1 | n
SMILES | Beta cell apopt | Mdm2 MdmX PPI | CSC inhib | Calb FLC | MPTP block | Mdm2-MdmX conf | Full FLuc ctr
O=S(=O)(Nc1nccs1)c1cnc(Cl)c(Br)c1 | n | n | n | n | n | x | x
COc1ccc(Nc2nc(N)c(C(=O)c3ccc(F)cc3)s2)cc1 | n | 50.5 | n | n | n | 52.1 | 81.2
COc1ccccc1Cc1c(-c2ccc(Cl)cc2)nc2ccc(Br)cn12 | x | x | x | x | n | x | x
COc1ccc(-n2nc(C(=O)NCC(=O)NCc3ccc(F)cc3)c3ccccc3c2=O)cc1OC | n | 80 | x | n | n | n | x
Cc1cccc(/C(N)=N/OC(=O)N2CCOCC2)c1 | n | 86 | n | n | n | 49 | 105
C/C(=N\NC(=O)c1cc(C2CC2)nc2ccccc12)c1ccc(O)cc1O | 95 | 75 | n | 101 | n | 78 | 38
O=c1c(Cc2c(F)cccc2Cl)c(O)ccn1CCc1c[nH]c2ccccc12 | n | n | n | n | n | x | x
COC(=O)[C@H](Cc1ccccc1)N(C)S(=O)(=O)c1cccc(S(=O)(=O)N(C)[C@@H](Cc2ccccc2)C(=O)OC)c1 | n | n | n | n | n | x | x
COc1ccc(C(C(=O)NC2CCCC2)N(C(=O)c2snc(-c3ccc(F)cc3)c2N)c2ccc(F)cc2)cc1 (configuration not stated) | n | 57 | n | n | n | n | x
CCc1nc2ccc(C(=O)NC3CCN(Cc4ccccc4)CC3)cn2c1N(CC)Cc1cccc(Br)c1 | x | x | x | x | n | x | x
Cc1ccc(F)c(S(=O)(=O)NC(=O)C2(C)CCN2C(=O)c2sccc2C)c1 (configuration not stated) | x | x | x | x | n | x | x
CCN(CC)Cc1ccc(NC(=O)c2sc3cc(Cl)ccc3c2Cl)cc1 | n | 55.1 | 100.5 | 102.6 | n | n | x
O=C(CN1CCCCC1)Nc1ccc(NC(=O)c2ccc(Cl)cc2)cc1Cl | n | 57.1 | n | u | n | n | x
Cc1nc2ccc(C(=O)N3c4ccccc4CC3C)cc2s1 (configuration not stated) | n | 66.1 | n | 116.2 | n | 57.6 | 50.0
O=C(COC(=O)c1cc([N+](=O)[O-])ccc1N1CCOCC1)Nc1ccc(Cl)cn1 | n | 76 | 86 | n | n | 58 | 68
COC(=O)C[C@H]1CC[C@H](NC(=O)Nc2ccccc2)[C@@H](CO)O1 | x | x | x | x | n | x | x
CCCCCC(=O)Nc1ccc2oc(-c3cncc(Br)c3)nc2c1 | n | 58 | n | n | n | n | x
CNc1nc(N)c([N+](=O)[O-])c(Nc2ccccc2OC)n1 | x | 65 | x | n | n | n | 71
CCc1ccc2[nH]c3nc(SCc4nnc(-c5ccc(C)cc5)o4)nnc3c2c1 | n | 70.1 | n | n | n | n | x
C#CC[N+](C)(C)CCCCCCCC | n | n | n | n | n | x | x
COc1ccc(/C=C2\CCCc3c2nc2ccccc2c3C(=O)OCC(=O)c2c(N)n(C)c(=O)n(C)c2=O)cc1 | n | 86 | n | n | x | 79 | 44
CN[C@H]1CCc2cc(OC)c(OC)c(OC)c2-c2ccc(OC)c(=O)cc21 | n | 68 | n | n | n | 56 | 104
CCN(Cc1ccccc1)C(=O)C(=O)c1cn(CC(=O)N2CCCC2)c2ccccc12 | n | n | n | n | n | x | x
COc1ccc(OC)c(-c2nnc3n2N=C(c2ccc(OC)c(OC4CCOC4)c2)CS3)c1 (configuration not stated) | n | 68 | n | x | n | 63 | 93
COC(=O)C[C@@H]1C=C[C@@H](NC(=O)c2ccccc2F)[C@@H](CO)O1 | x | x | x | x | n | x | x
Cc1ccc(C(=O)c2cnc3ccccc3c2-c2ccccc2)cc1 | n | 56 | n | n | n | n | x
COC(=O)c1ccc2c(=O)n(Cc3ccco3)c(SCC(=O)Nc3ccc(C)c(Cl)c3)nc2c1 | n | 68 | n | n | n | n | x
COc1ccc(CCN2C(=O)CSC2=S)cc1OC | n | 84.9 | n | n | n | 84.5 | 40.4
